Bioassay records from PubChem BioAssay.
In the library only some 17% were active in any assay of this set; here they are far more common.
TDP1 cell noCPT = qHTS for Inhibitors of human tyrosyl-DNA phosphodiesterase 1 (TDP1): qHTS in cells in absence of CPT. DT40 Tdp1-/- hTDP1 cells, no CPT, ATP luminescence, 48 h. Potency, µM (doses to about 46.2 µM), for inactives: top-dose activity change, negative = growth inhibition, usual class: inhibitors. AID 686978, 2013. 420,000 tested, 15% active; also: % is scaled to controls: 0 for no effect and ±100 for the full control effect; nearly all actives have a fitted effect of over 55% in size
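Readout: luminescence from CellTiter-Glo after 30 min in the dark at RT. Cells: DT40 Tdp1-/- with stable hTDP1, 400/well. Exposure: compounds alone, ≥48 hr, 37 °C.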
TDP1 cell CPT = qHTS for Inhibitors of human tyrosyl-DNA phosphodiesterase 1 (TDP1): qHTS in cells in presence of CPT; chicken DT40 Tdp1-/-;hTDP1 cells + 20 nM CPT, ATP luminescence, 48 h; Potency, µM (doses to about 46.2 µM), for the others: at the highest dose activity change, negative = growth inhibition, hits mostly inhibitors; 420,000 tested, 12% active; AID 686979, 2013; also: % is scaled to controls: 0 for no effect and ±100 for the full control effect; nearly all actives have a fitted effect of over 55% in size
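Chicken DT40 Tdp1-/- cells stably complemented with human TDP1 were seeded at 400 cells/well in medium containing 20 nM camptothecin, exposed to pin-transferred compounds, and grown at 37 °C for at least 48 hr. Viability was read as ATP luminescence.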
ClpP mod = qHTS Assay for Activators of ClpP; Potency, µM (titrated, usually from 57.5 µM), for the others: top-dose activity change, negative = active; purified B. subtilis ClpP, FRET peptide cleavage, 20 min; 340,000 tested, 1.9% active; ATP-dependent Clp protease proteolytic subunit (Bacillus subtilis (strain 168)), P80244; AID 651965, 2013; active = well fitted falling curve with a large enough effect; inconclusive = small, poorly fitted or top-dose-only effect; inactive = no such curve, though single readings can be large or run the other way; also: the source files actives as falling curves though it sought activators and does not explain the sign; nearly all actives have a fitted effect of over 65% in size
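Buffer: 100 mM Tris/HCl pH8, 100 mM KCl, 0.05% low protease BSA, 2.5% glycerol, 0.01% Tween-20. ClpP 10 microg/mL final; 20 min RT; delta FRET normalized to ADEP and DMSO controls.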
TDP1 block = qHTS Assay for Inhibitors of Tyrosyl-DNA Phosphodiesterase (TDP1). 350,000 tested, 0.28% active. Potency, µM (top dose mostly 130 µM), inactives show at the highest dose activity change, negative = inhibition, usual class: inhibitors. AID 485290, 2010. recombinant TDP1, AlphaScreen DNA substrate cleavage. Tyrosyl-DNA phosphodiesterase 1 (Homo sapiens), Q9NUW8; also: % is scaled to controls: 0 for no effect and ±100 for the full control effect; nearly all actives have a fitted effect of over 40% in size
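E. coli-derived human Tdp1, 1 nM final. Cpd preinc 15 min RT; substrate 15 nM final, 5 min RT; AS bead mix 10 ug/ml final, 10 min RT. Signal loss = tyrosine-FITC cleavage. No-enzyme wells = max signal.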
* = called active by the depositor; ? = inconclusive; . = not tested or not shown; [ ] = remark or other dose. Unless noted, calls follow the shape of the dose curve; as a rule, active = well fitted curve in the direction sought with a large enough effect; inconclusive = small, poorly fitted or top-dose-only effect, or another doubt; inactive = no such curve, though single readings can be large; an effect the other way counts as inactive or inconclusive. Potency is read from the fitted curve at half-maximal effect.

SMILES | TDP1 cell noCPT | TDP1 cell CPT | ClpP mod | TDP1 block
Cc1ccc(C)c(NC(=O)CCN2C(=O)c3ccccc3Sc3ncccc32)c1 | 18µM* | ? | -1% | 0%
COc1ccc(CNC[C@H]2O[C@@H](n3ccc(=O)[nH]c3=O)[C@H](O)[C@@H]2O)cc1 | -12% | 9% | -1% | .
COc1ccc(N/C=C2\CCc3ccccc3C2=O)cc1 | ? | ? | 1% | 1%
Cc1cc(C)c2nc(N3CCC(C(=O)NCCCN4CC(C)CC(C)C4)CC3)sc2c1 (stereo unspecified) | 23µM* | ? | . | -2%
CCOC(=O)c1c(C)[nH]c(CCC(=O)Nc2cc(C)ccc2OC)c1C | 16µM* | ? | -4% | 8%
CC1CCCN(C(=O)c2ccc3c(=O)n4nc(Nc5ccccc5)sc4nc3c2)C1 (stereo unspecified) | ? | -41% | -25% | .
COc1cc2[nH]c(=O)n(CCCC(=O)N3CC=C(c4ccccc4)CC3)c(=O)c2cc1OC | 21µM* | ? | ? | 5%
CCOc1cc(N2CCOCC2)c(OCC)cc1NC(=O)C(NC(=O)c1c(F)cccc1F)C(C)C (stereo unspecified) | 9.2µM* | ? | -2% | .
Cc1ccc2c(c1)c(=O)c1ccccc1n2CCCC(=O)Nc1cc(Cl)ccc1C | 16µM* | ? | -27% | 1%[12.3 µM]
COc1cc2c(NC3CCN(C)CC3)nc(N3CCCN(C)CC3)nc2cc1OCCCCC(N)=O | -12% | 8% | 4% | .
O=C(NCc1cc(C(F)(F)F)cc(C(F)(F)F)c1)c1cc(-c2cc(F)ccc2OCC2CCCO2)n[nH]1 (stereo unspecified) | 5% | -15% | -4% | .
CCOC(=O)c1ccccc1NC(=O)CN1C(=O)CCS(=O)(=O)c2ccccc21 | 21µM* | 23µM* | -13% | -6%[56.1 µM]
CCOC(=O)c1cc(-c2ccc(OC)cc2)n(CCC(=O)Nc2ccccc2OC)c1C | 21µM* | 15µM* | -5% | 12%
CC1=C(CC/C(C)=N/NC(N)=S)C(C)(C)CCC1 | 3.2µM* | 4µM* | -1% | -2%
CCOC(=O)c1cccc(NC(=O)Nc2ccc3c(c2)N(C)C(=O)c2ccccc2S3)c1 | ? | 21µM* | -2% | 9%
CN(CC(=O)Nc1ccc(F)cc1)C(=O)c1cc(-c2cccs2)nn1-c1ccccc1 | 13µM* | ? | -2% | 7%
CNC(=O)c1ccc(Nc2nnc(-c3ccc(C)c(S(=O)(=O)N(C)C)c3)c3ccccc23)cc1 | ? | -16% | -16% | 0%[12.3 µM]
CCOC1=C2CN(S(=O)(=O)c3ccc(C)cc3)[C@@H](c3ccc(CC)cc3)C[C@H]2[C@H]2C(=O)N(c3ccccc3)C(=O)[C@H]2C1 | -12% | 0% | 0% | .
Cc1nn(CC(=O)N2CCCCC2)c(=O)c2cc3occc3n12 | -9% | -6% | -2% | 0%
Cc1cc(Nc2ccc(Cl)cc2C)nc(-n2nc(C)cc2C)n1 | 1.6µM* | 5.2µM* | -1% | 3%
O=C(COC(=O)CNS(=O)(=O)c1ccc2ccccc2c1)Nc1ccccc1Sc1ccccc1 | ? | -19% | -18% | 3%
Cc1nn(Cc2ccc(Cl)c(Cl)c2)c(C)c1NC(=O)c1noc2c1CCc1ccccc1-2 | 5.8µM* | 5.8µM* | -6% | 1%
COc1ccccc1NC(=O)CSc1nc2n[nH]c(C)c2c(=N)n1-c1ccccc1Cl | 26µM* | 23µM* | -10% | 5%
Oc1ccc(Nc2ccccc2F)c2cccnc12 | . | . | . | 5%
